# Measurements from PMC7862700, “An all-to-all approach to the identification of sequence-specific readers for epigenetic DNA modifications on cytosine”.
# Key:
# Assay in all cases: DAPPL (digital affinity profiling via proximity ligation, sequencing); 10 mM Tris-HCl pH 7.5, 50 mM NaCl, 1 mM DTT, 4% glycerol, room temperature, 30 min; GST-TFs on glutathione beads, 16-mer random dsDNA library, 0.1% formaldehyde crosslink after washing; high values mean tight binding
# [1] = target: T1, FEV (Homo sapiens, UniProt Q99581 1-238); conditions: protein: recombinant; tags: N-terminal GST; dsDNA, one strand shown
# T1 sequence: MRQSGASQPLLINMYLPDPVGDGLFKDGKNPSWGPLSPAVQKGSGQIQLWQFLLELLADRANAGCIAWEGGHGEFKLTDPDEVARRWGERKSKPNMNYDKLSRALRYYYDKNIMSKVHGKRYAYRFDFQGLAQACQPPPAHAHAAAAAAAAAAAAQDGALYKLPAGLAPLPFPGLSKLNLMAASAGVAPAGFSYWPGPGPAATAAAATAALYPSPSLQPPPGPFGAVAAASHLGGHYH
# Summary of the method: (§1)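 Beads coated with glutathione captured GST-fused human transcription factors that had been expressed in yeast, and the factors were then given DNA barcodes and pooled with a tag-only sample. The pools were incubated with 200 nmole of a random double-stranded 16-mer DNA library in Tris/NaCl/DTT/glycerol buffer for 30 min at room temperature, washed, crosslinked with 0.1% formaldehyde and proximity-ligated with BsaI/T4 ligase at 37 °C for 1 h. PCR amplification and Illumina NextSeq500 sequencing came last. Binding signal is each hexamer's read frequency for a factor divided by its frequency for the tag-only sample.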
# [2] = target: ETV5 (Homo sapiens, UniProt P41161 1-510); conditions: protein: recombinant; tags: N-terminal GST; dsDNA, one strand shown
# ETV5, sequence (P41161 whole entry): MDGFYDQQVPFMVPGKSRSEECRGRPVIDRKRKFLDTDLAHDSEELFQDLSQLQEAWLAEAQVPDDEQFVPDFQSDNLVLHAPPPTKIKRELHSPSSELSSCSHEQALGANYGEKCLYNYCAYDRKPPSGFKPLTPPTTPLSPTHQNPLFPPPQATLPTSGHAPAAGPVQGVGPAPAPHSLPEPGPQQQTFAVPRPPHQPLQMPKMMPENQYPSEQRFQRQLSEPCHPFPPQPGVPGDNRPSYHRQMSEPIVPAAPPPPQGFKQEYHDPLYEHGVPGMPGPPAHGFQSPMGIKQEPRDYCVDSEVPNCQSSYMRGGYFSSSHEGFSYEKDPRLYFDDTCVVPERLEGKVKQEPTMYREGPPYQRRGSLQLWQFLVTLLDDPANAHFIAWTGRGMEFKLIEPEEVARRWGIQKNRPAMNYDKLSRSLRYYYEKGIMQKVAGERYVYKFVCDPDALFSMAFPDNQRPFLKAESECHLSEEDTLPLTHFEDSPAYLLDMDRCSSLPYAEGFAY
# Summary of the method: as §1
# [3] = target: HSF1 (Homo sapiens, UniProt Q00613 1-529); conditions: protein: recombinant; tags: N-terminal GST; chain copies: 3; dsDNA, one strand shown
# HSF1, sequence (Q00613 whole entry): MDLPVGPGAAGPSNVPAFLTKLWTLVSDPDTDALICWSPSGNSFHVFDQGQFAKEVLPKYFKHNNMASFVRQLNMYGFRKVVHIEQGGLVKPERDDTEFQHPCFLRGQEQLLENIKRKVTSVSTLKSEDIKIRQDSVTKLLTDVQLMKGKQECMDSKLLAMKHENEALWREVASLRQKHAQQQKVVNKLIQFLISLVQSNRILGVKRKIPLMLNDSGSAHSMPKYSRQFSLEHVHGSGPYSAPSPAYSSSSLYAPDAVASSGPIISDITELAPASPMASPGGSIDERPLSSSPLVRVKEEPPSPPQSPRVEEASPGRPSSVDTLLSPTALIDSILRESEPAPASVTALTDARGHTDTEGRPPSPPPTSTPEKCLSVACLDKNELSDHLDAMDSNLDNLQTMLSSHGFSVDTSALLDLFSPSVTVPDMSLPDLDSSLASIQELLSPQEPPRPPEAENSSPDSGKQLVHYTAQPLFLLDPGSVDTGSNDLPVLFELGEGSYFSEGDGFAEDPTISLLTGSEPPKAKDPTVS
# Summary of the method: as §1
# [4] = target: T2, SPIC (Homo sapiens, UniProt Q8N5J4 1-248); conditions: protein: recombinant; tags: N-terminal GST; dsDNA, one strand shown
# T2 sequence: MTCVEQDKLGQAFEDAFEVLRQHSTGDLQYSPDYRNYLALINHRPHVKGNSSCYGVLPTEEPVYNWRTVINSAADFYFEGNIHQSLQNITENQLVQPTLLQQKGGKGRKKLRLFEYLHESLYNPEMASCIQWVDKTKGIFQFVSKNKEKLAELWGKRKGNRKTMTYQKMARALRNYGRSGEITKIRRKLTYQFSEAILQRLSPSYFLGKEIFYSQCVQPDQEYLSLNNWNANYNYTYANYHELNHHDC
# Summary of the method: as §1
# [5] = target: ELF4 (Homo sapiens, UniProt Q99607 1-663); conditions: protein: recombinant; tags: N-terminal GST; dsDNA, one strand shown
# ELF4, sequence (Q99607 whole entry): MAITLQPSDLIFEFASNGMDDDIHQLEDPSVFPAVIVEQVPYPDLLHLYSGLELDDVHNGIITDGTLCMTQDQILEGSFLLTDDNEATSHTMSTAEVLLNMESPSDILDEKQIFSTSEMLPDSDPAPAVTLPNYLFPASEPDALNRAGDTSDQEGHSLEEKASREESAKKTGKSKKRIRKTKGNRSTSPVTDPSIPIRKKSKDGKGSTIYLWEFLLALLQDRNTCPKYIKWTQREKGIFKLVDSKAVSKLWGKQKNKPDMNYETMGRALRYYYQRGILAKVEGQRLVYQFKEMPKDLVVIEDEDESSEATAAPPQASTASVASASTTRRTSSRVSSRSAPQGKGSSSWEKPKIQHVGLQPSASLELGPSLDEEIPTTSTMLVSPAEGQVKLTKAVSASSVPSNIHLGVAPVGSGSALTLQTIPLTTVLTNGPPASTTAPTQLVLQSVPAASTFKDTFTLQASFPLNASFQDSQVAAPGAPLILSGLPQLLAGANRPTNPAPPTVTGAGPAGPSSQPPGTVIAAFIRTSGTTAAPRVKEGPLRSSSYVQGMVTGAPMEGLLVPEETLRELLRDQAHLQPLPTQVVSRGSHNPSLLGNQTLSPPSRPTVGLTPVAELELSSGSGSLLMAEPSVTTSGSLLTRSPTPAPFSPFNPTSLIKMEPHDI
# Summary of the method: as §1
# [6] = target: T3, ELK4 (Homo sapiens, UniProt P28324-2 1-405); conditions: protein: recombinant; tags: N-terminal GST; dsDNA, one strand shown
# T3 sequence: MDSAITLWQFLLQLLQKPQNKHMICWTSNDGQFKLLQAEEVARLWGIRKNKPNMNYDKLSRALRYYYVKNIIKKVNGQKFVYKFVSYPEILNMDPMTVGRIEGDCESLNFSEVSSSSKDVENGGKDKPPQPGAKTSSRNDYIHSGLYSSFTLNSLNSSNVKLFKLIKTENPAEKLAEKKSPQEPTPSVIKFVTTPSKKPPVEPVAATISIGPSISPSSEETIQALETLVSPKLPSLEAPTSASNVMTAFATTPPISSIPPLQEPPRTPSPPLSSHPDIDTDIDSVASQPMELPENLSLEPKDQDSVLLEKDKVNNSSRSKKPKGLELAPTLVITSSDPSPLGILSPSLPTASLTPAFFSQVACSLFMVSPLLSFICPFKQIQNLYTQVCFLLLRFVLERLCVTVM
# Summary of the method: as §1
# [7] = target: T4, ETV2 (Homo sapiens, UniProt O00321 1-342); conditions: protein: recombinant; tags: N-terminal GST; dsDNA, one strand shown
# T4 sequence: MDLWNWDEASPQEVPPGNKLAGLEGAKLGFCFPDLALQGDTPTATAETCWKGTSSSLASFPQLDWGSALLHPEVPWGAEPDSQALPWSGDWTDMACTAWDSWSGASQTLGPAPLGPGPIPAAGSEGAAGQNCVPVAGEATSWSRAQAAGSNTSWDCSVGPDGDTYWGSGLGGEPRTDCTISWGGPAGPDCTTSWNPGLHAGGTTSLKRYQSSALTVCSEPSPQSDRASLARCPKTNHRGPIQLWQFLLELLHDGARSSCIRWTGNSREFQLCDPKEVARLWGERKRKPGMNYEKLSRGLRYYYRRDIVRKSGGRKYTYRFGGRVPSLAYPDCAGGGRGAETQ
# Summary of the method: as §1
# [8] = target: T5, ELF3 (Homo sapiens, UniProt P78545 1-371); conditions: protein: recombinant; tags: N-terminal GST; dsDNA, one strand shown
# T5 sequence: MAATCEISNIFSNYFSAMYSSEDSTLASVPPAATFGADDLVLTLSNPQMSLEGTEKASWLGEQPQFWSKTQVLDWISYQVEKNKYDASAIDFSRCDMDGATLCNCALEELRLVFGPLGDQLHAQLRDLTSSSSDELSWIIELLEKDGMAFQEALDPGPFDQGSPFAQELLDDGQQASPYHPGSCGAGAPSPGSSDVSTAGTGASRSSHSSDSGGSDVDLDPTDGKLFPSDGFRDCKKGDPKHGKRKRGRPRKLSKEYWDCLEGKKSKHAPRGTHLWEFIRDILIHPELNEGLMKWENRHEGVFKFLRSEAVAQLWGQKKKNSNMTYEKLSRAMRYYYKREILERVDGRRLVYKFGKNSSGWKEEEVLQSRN
# Summary of the method: as §1
# [9] = target: CRX (Homo sapiens, UniProt O43186 1-299); conditions: protein: recombinant; tags: N-terminal GST; dsDNA, one strand shown
# CRX, sequence (O43186 whole entry): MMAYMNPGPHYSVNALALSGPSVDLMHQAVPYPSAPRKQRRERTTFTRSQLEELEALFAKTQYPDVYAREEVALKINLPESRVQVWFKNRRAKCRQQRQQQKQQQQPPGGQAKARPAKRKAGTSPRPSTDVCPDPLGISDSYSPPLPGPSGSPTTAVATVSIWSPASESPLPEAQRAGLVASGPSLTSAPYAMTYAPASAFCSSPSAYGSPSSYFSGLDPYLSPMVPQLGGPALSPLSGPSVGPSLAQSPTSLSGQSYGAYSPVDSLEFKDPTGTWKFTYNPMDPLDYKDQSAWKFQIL
# Summary of the method: as §1
# [10] = target: ETV1 (Homo sapiens, UniProt P50549 1-477); conditions: protein: recombinant; tags: N-terminal GST; dsDNA, one strand shown
# ETV1, sequence (P50549 whole entry): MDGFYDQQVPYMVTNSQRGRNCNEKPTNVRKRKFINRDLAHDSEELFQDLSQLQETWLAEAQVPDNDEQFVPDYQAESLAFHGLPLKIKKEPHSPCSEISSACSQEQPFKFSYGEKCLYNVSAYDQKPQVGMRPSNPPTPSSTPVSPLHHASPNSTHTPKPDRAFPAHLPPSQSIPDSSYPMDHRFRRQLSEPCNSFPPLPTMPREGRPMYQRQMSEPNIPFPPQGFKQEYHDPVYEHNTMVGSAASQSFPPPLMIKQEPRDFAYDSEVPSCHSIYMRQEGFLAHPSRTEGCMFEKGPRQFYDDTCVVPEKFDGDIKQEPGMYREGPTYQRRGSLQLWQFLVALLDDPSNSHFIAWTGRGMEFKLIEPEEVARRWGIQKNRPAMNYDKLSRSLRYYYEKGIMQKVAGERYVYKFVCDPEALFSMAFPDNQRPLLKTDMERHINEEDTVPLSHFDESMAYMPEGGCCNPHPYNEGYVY
# Summary of the method: as §1
# [11] = target: T6, ERF (Homo sapiens, UniProt P50548 1-548); conditions: protein: recombinant; tags: N-terminal GST; dsDNA, one strand shown
# T6 sequence: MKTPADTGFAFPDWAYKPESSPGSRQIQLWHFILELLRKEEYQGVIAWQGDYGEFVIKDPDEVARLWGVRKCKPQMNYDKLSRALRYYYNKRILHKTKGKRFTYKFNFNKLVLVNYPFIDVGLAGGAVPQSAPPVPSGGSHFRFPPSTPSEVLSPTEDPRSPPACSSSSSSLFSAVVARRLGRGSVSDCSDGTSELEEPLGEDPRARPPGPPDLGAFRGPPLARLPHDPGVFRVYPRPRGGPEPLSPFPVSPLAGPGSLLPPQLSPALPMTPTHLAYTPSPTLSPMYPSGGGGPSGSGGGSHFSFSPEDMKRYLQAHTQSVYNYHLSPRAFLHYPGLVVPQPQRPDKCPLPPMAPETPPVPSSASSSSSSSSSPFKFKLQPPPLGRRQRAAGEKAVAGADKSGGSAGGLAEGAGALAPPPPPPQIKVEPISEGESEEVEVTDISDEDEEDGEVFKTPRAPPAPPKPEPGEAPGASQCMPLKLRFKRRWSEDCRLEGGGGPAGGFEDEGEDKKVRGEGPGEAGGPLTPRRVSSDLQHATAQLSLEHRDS
# Summary of the method: as §1
# [12] = target: T7, ETV3L (Homo sapiens, UniProt Q6ZN32 1-361); conditions: protein: recombinant; tags: N-terminal GST; dsDNA, one strand shown
# T7 sequence: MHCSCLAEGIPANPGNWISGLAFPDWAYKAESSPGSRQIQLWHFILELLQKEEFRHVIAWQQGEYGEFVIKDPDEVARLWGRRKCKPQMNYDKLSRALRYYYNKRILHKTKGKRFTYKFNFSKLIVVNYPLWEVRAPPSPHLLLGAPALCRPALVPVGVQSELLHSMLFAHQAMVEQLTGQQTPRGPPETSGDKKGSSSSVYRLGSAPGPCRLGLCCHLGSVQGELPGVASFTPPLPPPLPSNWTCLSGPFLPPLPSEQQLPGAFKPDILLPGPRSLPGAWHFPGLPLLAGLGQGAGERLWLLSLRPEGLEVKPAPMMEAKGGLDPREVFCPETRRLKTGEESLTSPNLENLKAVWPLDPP
# Summary of the method: as §1
# [13] = target: T8, ETS2 (Homo sapiens, UniProt P15036 1-469); conditions: protein: recombinant; tags: N-terminal GST; dsDNA, one strand shown
# T8 sequence: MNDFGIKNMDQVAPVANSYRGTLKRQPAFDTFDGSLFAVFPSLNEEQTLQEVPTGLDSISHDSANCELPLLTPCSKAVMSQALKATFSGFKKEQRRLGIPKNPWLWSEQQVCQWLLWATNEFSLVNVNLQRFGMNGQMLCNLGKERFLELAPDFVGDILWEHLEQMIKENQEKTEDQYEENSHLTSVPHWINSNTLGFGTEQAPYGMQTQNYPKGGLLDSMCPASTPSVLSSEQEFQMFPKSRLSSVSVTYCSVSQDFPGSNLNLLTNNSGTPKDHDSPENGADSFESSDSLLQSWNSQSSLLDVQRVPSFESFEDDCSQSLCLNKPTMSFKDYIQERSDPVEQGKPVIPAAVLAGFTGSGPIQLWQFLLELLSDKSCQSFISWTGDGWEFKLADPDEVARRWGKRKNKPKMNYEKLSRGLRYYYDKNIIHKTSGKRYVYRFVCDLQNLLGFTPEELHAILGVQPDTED
# Summary of the method: as §1
# [14] = target: T9, SPDEF (Homo sapiens, UniProt O95238 1-335); conditions: protein: recombinant; tags: N-terminal GST; dsDNA, one strand shown
# T9 sequence: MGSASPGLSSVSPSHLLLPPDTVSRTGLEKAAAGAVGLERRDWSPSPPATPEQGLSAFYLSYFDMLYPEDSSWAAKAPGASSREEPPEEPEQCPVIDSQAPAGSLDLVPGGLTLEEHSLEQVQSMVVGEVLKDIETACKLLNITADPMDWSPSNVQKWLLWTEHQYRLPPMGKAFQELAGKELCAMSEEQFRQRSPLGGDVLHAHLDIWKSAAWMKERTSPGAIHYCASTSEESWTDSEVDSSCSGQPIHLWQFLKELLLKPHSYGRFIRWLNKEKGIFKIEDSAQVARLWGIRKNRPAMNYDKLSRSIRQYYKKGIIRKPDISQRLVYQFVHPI
# Summary of the method: as §1
# [15] = target: T10, ETV7 (Homo sapiens, UniProt Q9Y603 1-341); conditions: protein: recombinant; tags: N-terminal GST; dsDNA, one strand shown
# T10 sequence: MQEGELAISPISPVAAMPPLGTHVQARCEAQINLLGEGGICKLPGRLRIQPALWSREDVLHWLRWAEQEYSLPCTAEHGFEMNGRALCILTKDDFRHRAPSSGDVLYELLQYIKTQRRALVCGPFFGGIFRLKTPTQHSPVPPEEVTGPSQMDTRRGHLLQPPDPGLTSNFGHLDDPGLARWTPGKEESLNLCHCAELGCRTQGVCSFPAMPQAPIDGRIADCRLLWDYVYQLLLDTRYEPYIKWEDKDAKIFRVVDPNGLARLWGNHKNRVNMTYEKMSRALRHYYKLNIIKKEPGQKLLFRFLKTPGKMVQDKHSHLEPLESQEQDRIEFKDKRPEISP
# Summary of the method: as §1
# [16] = target: T11, ELF5 (Homo sapiens, UniProt Q9UKW6-2 1-255); conditions: protein: recombinant; tags: N-terminal GST; dsDNA, one strand shown
# T11 sequence: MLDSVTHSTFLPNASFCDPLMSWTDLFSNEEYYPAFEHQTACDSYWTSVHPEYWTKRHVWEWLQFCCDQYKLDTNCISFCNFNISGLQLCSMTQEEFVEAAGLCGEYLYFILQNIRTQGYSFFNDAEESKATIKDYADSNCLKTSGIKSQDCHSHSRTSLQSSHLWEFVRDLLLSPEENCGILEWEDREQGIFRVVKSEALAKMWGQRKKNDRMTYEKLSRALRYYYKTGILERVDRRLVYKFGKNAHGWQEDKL
# Summary of the method: as §1
# [17] = target: T12, ETV3 (Homo sapiens, UniProt P41162-2 1-143); conditions: protein: recombinant; tags: N-terminal GST; dsDNA, one strand shown
# T12 sequence: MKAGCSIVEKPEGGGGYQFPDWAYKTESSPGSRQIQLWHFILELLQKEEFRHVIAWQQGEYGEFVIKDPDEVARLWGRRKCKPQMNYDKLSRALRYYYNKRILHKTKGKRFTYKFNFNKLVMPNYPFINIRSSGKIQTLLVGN
# Summary of the method: as §1
# [18] = target: ETV6 (Homo sapiens, UniProt P41212 1-452); conditions: protein: recombinant; tags: N-terminal GST; dsDNA, one strand shown
# ETV6, sequence (P41212 whole entry): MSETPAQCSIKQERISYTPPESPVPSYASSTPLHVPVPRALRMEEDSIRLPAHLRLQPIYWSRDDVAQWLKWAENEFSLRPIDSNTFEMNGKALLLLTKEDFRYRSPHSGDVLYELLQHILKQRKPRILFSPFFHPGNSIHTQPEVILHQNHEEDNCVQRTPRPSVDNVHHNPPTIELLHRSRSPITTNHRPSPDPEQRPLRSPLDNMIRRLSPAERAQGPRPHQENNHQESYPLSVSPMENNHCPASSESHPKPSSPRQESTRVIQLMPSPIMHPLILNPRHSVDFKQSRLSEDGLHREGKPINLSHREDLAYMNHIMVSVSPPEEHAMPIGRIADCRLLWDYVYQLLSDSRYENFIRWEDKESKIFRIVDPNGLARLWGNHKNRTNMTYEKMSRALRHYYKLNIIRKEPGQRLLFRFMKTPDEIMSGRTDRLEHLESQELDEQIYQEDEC
# Summary of the method: as §1
sequence,measurement,setting,value
TCCGAT,binding signal,[1],"1.41 fold enrichment (6-mer frequency, TF over GST control)"
same,binding signal,[2],"1.3 fold enrichment (6-mer frequency, TF over GST control)"
same,binding signal,[3],"1.42 fold enrichment (6-mer frequency, TF over GST control)"
same,binding signal,[4],"1.25 fold enrichment (6-mer frequency, TF over GST control)"
same,binding signal,[5],"1.22 fold enrichment (6-mer frequency, TF over GST control)"
same,binding signal,[6],"1.25 fold enrichment (6-mer frequency, TF over GST control)"
same,binding signal,[7],"1.15 fold enrichment (6-mer frequency, TF over GST control)"
same,binding signal,[8],"1.23 fold enrichment (6-mer frequency, TF over GST control)"
same,binding signal,[9],"1.94 fold enrichment (6-mer frequency, TF over GST control)"
same,binding signal,[10],"1.3 fold enrichment (6-mer frequency, TF over GST control)"
same,binding signal,[11],"1.25 fold enrichment (6-mer frequency, TF over GST control)"
same,binding signal,[12],"1.22 fold enrichment (6-mer frequency, TF over GST control)"
same,binding signal,[13],"1.28 fold enrichment (6-mer frequency, TF over GST control)"
same,binding signal,[14],"1.34 fold enrichment (6-mer frequency, TF over GST control)"
same,binding signal,[15],"1.27 fold enrichment (6-mer frequency, TF over GST control)"
same,binding signal,[16],"1.27 fold enrichment (6-mer frequency, TF over GST control)"
same,binding signal,[17],"1.35 fold enrichment (6-mer frequency, TF over GST control)"
same,binding signal,[18],"1.39 fold enrichment (6-mer frequency, TF over GST control)"
